Experimental findings from ChEMBL document CHEMBL2218924, “A broad activity screen in support of a chemogenomic map for kinase signalling research and drug discovery” (Biochem J, 2013) are described below.

Assay [1] deals with Tyrosine-protein kinase Fer (Homo sapiens) (UniProt P16591). The settings on record: at 10 µM.
The target of assay [2] is Tyrosine-protein kinase Fes/Fps (Homo sapiens) (UniProt P07332). The settings on record: at 1 µM.
Assay [3] addresses Tyrosine-protein kinase Fgr (Homo sapiens) (UniProt P09769). The settings on record: at 1 µM.
For assay [4] the target is unchanged. The settings on record: at 10 µM.
In assay [5] the target is Vascular endothelial growth factor receptor 1 (Homo sapiens) (UniProt P17948). Particulars: at 10 µM.
The target in assay [6] is Receptor-type tyrosine-protein kinase FLT3 (Homo sapiens) (UniProt P36888). The settings on record: at 1 µM.
Sequence of Receptor-type tyrosine-protein kinase FLT3 (Homo sapiens) (P36888 whole entry): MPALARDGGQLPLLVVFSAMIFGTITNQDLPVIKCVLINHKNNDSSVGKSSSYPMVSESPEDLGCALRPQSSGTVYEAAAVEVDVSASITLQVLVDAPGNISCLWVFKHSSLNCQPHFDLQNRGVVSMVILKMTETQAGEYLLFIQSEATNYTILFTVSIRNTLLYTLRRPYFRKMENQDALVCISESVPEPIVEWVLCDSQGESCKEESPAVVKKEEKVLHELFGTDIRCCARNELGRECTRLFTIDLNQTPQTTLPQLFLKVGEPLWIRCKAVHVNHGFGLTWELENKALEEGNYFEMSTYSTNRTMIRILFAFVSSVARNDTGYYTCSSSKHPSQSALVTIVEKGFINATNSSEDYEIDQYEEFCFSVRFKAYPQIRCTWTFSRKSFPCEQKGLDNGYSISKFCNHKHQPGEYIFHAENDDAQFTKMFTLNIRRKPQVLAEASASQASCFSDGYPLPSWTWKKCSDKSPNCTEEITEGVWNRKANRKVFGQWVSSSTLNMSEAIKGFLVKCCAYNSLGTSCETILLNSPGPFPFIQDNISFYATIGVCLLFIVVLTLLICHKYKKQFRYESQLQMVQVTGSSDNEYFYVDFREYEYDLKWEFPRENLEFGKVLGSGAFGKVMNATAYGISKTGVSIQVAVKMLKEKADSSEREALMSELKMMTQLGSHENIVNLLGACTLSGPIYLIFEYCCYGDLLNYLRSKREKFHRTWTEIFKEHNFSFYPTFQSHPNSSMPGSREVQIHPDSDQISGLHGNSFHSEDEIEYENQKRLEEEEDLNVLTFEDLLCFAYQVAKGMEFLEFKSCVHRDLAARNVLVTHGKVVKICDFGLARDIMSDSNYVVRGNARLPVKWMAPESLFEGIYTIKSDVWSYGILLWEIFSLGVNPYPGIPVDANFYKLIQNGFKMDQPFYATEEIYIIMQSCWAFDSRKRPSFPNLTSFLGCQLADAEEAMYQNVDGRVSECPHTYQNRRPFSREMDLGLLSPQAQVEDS
Assay [7] has the same target. Particulars: at 10 µM.
Assay [8] has as its target Vascular endothelial growth factor receptor 3 (Homo sapiens) (UniProt P35916). Particulars: at 1 µM.
Assay [9] has the same target. The settings on record: at 10 µM.
The target of assay [10] is Macrophage colony-stimulating factor 1 receptor (Homo sapiens) (UniProt P07333). The settings on record: at 1 µM.
Sequence of Macrophage colony-stimulating factor 1 receptor (Homo sapiens) (P07333 whole entry): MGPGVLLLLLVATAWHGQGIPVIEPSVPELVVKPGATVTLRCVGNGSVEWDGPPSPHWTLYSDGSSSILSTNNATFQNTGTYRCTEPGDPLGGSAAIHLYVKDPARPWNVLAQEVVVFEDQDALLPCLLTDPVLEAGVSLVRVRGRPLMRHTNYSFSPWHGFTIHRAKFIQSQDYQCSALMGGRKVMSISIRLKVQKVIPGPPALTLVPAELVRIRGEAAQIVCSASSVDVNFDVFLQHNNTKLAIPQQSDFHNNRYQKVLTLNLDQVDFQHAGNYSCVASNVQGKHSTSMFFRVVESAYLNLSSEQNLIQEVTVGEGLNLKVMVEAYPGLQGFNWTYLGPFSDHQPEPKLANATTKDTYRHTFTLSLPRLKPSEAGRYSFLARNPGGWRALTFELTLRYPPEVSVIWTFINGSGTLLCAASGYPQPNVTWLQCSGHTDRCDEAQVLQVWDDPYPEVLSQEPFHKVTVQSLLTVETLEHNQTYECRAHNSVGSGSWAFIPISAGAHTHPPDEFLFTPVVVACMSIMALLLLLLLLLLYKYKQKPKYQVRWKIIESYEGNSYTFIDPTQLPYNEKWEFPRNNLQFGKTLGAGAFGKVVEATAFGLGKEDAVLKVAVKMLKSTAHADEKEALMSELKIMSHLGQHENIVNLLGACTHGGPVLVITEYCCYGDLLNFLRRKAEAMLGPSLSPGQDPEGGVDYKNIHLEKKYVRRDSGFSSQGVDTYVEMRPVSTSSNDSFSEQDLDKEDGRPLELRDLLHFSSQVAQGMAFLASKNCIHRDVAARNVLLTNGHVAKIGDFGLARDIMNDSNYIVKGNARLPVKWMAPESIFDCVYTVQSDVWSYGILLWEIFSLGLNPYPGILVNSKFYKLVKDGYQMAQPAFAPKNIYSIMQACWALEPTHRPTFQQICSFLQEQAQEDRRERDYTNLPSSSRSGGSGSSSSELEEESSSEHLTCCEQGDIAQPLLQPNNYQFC
The target is the same in assay [11]. Particulars: at 10 µM.
Assay [12] concerns the target Tyrosine-protein kinase Fyn (Homo sapiens) (UniProt P06241). Particulars: at 1 µM.
Assay [13] has the same target. The settings on record: at 10 µM.
Assay [14] has as its target T1, Mitogen-activated protein kinase kinase kinase kinase 2 (Homo sapiens) (UniProt Q12851).
T1 sequence (whole entry): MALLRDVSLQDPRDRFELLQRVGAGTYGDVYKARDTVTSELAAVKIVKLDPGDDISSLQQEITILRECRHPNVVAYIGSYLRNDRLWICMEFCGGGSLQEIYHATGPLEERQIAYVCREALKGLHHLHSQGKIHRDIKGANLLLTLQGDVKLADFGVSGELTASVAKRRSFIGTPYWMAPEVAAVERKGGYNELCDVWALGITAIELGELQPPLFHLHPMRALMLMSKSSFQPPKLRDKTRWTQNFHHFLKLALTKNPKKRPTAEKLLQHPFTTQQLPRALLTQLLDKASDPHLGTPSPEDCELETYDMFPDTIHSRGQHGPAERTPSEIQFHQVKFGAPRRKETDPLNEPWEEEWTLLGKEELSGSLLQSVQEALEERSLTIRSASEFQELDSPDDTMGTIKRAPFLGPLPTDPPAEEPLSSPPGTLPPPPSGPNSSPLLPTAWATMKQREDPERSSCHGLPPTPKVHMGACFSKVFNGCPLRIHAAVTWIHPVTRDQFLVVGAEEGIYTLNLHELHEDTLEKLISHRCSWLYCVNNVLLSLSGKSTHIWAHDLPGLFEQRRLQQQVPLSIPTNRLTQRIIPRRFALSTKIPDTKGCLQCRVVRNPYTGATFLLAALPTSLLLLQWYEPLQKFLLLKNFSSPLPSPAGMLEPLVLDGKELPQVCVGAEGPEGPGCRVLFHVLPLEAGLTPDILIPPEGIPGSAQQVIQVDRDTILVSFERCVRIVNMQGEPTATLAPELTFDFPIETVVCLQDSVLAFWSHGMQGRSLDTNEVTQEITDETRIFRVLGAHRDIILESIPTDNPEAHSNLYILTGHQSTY
Particulars: at 1 µM.

For assay [15], the target named is T1, Mitogen-activated protein kinase kinase kinase kinase 2 (Homo sapiens). Particulars: at 10 µM.
For assay [16], the target named is G protein-coupled receptor kinase 5 (Homo sapiens) (UniProt P34947). Particulars: at 10 µM.
Sequence of G protein-coupled receptor kinase 5 (Homo sapiens) (P34947 whole entry, looked up): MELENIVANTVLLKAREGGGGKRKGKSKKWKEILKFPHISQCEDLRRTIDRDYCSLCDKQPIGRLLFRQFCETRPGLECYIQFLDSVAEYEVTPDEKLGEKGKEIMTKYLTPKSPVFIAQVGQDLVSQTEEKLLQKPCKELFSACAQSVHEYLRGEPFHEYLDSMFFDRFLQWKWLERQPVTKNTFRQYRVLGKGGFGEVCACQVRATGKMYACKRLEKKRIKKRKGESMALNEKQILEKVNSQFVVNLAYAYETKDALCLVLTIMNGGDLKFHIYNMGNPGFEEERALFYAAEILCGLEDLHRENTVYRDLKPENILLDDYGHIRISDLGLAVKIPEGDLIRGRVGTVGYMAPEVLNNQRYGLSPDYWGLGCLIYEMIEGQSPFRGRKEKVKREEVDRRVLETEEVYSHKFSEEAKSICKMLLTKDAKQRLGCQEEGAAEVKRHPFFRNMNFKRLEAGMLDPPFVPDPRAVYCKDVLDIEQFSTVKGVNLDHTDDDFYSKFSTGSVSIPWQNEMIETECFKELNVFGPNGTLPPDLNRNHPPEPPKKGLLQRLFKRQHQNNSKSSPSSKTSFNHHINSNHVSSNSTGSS
In assay [17] the target is G protein-coupled receptor kinase 6 (Homo sapiens) (UniProt P43250). Particulars: at 10 µM.
Sequence of G protein-coupled receptor kinase 6 (Homo sapiens) (P43250 whole entry, looked up): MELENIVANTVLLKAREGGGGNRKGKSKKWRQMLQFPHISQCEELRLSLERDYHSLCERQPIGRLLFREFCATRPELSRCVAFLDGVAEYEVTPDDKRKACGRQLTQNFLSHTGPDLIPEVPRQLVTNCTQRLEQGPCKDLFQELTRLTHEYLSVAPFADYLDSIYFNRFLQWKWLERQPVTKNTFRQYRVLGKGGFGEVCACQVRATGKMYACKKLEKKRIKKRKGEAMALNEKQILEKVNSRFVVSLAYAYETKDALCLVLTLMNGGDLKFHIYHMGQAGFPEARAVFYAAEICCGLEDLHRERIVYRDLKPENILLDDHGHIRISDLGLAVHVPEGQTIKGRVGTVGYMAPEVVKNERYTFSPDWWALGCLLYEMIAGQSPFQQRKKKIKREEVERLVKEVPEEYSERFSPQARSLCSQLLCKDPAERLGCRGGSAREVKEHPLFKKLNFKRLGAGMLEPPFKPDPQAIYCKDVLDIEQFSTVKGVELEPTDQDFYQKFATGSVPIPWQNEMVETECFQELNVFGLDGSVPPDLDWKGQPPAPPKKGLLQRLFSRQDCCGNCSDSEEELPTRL
Assay [18] concerns the target T2, Rhodopsin kinase GRK7 (Homo sapiens) (UniProt Q8WTQ7).
T2 sequence (whole entry): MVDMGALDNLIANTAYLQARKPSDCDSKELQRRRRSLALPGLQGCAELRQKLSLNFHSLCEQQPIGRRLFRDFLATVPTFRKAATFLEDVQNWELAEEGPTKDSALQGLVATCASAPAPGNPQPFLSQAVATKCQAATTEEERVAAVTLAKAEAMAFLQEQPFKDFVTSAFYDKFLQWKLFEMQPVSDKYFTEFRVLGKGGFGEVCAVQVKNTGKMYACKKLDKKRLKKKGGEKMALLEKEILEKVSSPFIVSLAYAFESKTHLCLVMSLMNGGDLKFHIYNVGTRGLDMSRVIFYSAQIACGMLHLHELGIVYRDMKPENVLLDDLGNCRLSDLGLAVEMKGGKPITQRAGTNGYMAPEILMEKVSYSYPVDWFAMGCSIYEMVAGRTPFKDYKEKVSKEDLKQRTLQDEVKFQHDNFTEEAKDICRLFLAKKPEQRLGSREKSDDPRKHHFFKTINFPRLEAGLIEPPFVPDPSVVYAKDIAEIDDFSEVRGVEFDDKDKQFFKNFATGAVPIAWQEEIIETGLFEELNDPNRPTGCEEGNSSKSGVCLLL
The settings on record: at 1 µM.

Assay [19] addresses Tyrosine-protein kinase Fes/Fps (Homo sapiens) (UniProt P07332). The settings on record: at 10 µM.
In assay [20] the target is Vascular endothelial growth factor receptor 1 (Homo sapiens) (UniProt P17948). Particulars: at 1 µM.

Sequence of Tyrosine-protein kinase Fes/Fps (Homo sapiens) (P07332 whole entry): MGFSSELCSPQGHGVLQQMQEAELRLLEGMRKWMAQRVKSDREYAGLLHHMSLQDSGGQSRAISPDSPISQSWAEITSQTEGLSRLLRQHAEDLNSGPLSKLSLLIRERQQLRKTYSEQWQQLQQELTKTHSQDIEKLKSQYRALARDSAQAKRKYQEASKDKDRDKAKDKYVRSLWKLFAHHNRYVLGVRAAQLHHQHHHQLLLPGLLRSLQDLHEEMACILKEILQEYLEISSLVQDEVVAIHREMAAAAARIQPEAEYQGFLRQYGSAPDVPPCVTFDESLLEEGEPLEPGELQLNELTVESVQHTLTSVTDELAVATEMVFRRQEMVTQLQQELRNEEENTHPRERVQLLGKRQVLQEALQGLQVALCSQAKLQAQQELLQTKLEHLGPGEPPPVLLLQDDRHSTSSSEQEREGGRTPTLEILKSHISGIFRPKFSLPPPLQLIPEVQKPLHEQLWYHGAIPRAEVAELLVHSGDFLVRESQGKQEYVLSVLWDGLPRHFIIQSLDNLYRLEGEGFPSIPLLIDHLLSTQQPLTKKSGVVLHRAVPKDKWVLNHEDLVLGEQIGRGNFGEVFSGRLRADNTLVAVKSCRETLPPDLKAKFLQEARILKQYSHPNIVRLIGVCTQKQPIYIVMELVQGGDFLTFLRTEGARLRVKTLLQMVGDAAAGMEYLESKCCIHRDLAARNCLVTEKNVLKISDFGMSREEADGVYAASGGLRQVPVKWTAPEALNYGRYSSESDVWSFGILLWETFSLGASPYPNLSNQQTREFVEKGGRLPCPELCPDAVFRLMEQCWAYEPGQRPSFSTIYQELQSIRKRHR
Sequence of Tyrosine-protein kinase Fyn (Homo sapiens) (P06241 2-537 limits assumed): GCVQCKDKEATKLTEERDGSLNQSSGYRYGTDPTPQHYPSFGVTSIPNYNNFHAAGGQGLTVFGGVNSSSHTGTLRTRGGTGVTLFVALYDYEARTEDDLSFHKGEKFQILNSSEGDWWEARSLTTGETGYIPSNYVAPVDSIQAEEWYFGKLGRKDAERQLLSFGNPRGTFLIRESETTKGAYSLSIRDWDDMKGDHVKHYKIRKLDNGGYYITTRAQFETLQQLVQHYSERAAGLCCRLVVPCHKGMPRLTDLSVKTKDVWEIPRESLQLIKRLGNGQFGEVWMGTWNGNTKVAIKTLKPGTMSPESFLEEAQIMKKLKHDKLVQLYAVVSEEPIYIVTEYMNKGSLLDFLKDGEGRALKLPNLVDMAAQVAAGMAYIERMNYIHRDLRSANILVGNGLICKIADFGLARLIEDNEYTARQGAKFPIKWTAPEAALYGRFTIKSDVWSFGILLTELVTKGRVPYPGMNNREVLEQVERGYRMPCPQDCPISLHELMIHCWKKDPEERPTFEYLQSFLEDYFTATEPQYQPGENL
Sequence of Tyrosine-protein kinase Fgr (Homo sapiens) (P09769 2-529 limits assumed): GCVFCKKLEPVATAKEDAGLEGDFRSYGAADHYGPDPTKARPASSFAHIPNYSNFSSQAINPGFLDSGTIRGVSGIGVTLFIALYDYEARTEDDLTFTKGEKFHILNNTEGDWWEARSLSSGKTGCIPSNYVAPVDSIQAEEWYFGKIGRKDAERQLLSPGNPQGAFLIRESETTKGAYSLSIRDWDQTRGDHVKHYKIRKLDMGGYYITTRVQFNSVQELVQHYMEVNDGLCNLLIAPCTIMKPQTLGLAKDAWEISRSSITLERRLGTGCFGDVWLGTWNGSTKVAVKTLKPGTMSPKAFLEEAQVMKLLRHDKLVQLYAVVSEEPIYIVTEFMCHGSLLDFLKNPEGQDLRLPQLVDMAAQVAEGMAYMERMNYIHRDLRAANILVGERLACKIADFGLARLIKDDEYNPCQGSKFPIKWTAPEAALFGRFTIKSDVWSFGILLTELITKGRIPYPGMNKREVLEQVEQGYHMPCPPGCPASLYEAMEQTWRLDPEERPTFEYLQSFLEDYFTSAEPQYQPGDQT

Consider `Nc1ncnc2[nH]nc(Nc3ccc(F)cc3)c12`, for which the residual activity in assay [1] turned out to be 99%; in [2], 98%; in [3] it was 56%; in assay [4], 18%; in assay [5], 35%; in [6], 114%. The residual activity is 94% in assay [7]; 80% in [8]; 41% in assay [9]; 69% in [10]; 27% in assay [11]; 54% in [12]. Besides, the residual activity in assay [13] was 17%; in [14] it was 98%; in assay [15] it was 49%; in assay [16], 97%; in [17], 97%; in [18], 110%.
`COc1cc2nccc(Oc3ccc(NC(=S)NC(=O)c4ccccc4C)cc3)c2cc1OC`: the residual activity in assay [1] came out at 34%; in assay [2] it was 79%; in assay [19], 36%; in [3] it was 14%; in assay [4], 3%; in [20], 5%. Also, the residual activity in assay [5] worked out at 0%; in assay [6], 75%; in [7], 31%; in [8] it was 1%; in [9] it was 0%; in [10], 0%. For the same compound, the residual activity was -1% in assay [11]; -1% in [12]; 0% in [13]; 68% in assay [14]; 44% in assay [15]; 88% in assay [16]. For the same compound, the residual activity in [17] worked out at 79%; in assay [18] it was 88%.
Turning to `Nc1ncnc2c1c(-c1ccc(Oc3ccccc3)cc1)cn2C1CCCC1`, the residual activity is 45% in assay [1]; 112% in assay [2]; 52% in assay [19]; 2% in assay [3]; 0% in [4]; 15% in assay [20]. Further, the residual activity came to 0% in [5]; 19% in assay [6]; 0% in [7]; 1% in assay [8]; 0% in assay [9]; 18% in assay [10]. In addition, the residual activity in [11] stood at 1%; in [12], 0%; in assay [13], 0%; in [14] it was 87%; in assay [15], 54%; in assay [16] it was 89%. Moreover, the results for the residual activity in assay [17] and in assay [18] were 73% and 87%, respectively.
As to `Cn1sc(=O)n(Cc2ccccc2)c1=O`, the residual activity in assay [1] was 91%; in assay [2] it was 93%; in [19] it was 85%; in assay [3], 90%; in assay [4], 95%; in assay [20], 85%. The residual activity was 73% in [5]; 86% in assay [6]; 81% in [7]; 85% in [8]; 79% in [9]; 91% in assay [10]. Also, the residual activity worked out at 80% in assay [11]; 99% in assay [12]; 96% in assay [13]; 88% in assay [14]; 81% in assay [15]; 85% in assay [16]. Also, the residual activity in assay [17] was 80%; in assay [18] it was 89%.
Regarding `CCCCc1c(-c2ccc(O)cc2)[nH]c2nccnc12`, the residual activity amounted to 81% in assay [1]; 35% in [2]; 12% in assay [19]; 57% in assay [3]; 36% in assay [4]; 43% in [20]. Besides, the residual activity in assay [5] was found to be 11%; in assay [6], 29%; in assay [7], 6%; in assay [8], 6%; in assay [9], 2%; in assay [11], 6%. Further, the residual activity in assay [12] turned out to be 43%; in assay [13] it was 11%; in assay [14], 7%; in [15], 4%; in assay [16], 90%; in assay [17], 90%. In addition, the residual activity in assay [18] stood at 86%.
As for `NC(=O)c1cccc(-c2cc(Nc3ccc(OC(F)(F)F)cc3)ncn2)c1`, the residual activity amounted to 125% in assay [2]; 99% in assay [19]; 97% in [6]; 93% in assay [7]; 90% in assay [8]; 81% in assay [9]. In addition, the residual activity in assay [10] came to 74%; in assay [11] it was 73%; in assay [13], 78%; in [15], 88%; in assay [17], 100%.
For `Nc1nccc(-c2c(-c3ccc(F)cc3)ncn2C2CCNCC2)n1`, the residual activity in assay [4] was 25%; in assay [8] it was 69%; in assay [9] it was 10%; in assay [14], 82%; in assay [15], 61%.
